Measured values taken from PubChem BioAssay (NCATS).
Records with an inconclusive call do not appear. The source made the active and inactive calls. Unless noted, calls come from the whole dose curve; as a rule, active = well fitted curve in the direction sought with a large enough effect; inconclusive = small, poorly fitted or top-dose-only effect, or another doubt; inactive = no such curve, though single readings can be large; an effect the other way counts as inactive or inconclusive.

Key:
[1] = target: Alpha-galactosidase A (Homo sapiens) (UniProt P06280); experiment: Counterscreen for Glucocerebrosidase Inhibitors: qHTS Assay for Human alpha-Galactosidase at pH 4.5 (AID 992); note: 0% is about no effect
Alpha-galactosidase A (Homo sapiens), sequence (P06280 whole entry, looked up): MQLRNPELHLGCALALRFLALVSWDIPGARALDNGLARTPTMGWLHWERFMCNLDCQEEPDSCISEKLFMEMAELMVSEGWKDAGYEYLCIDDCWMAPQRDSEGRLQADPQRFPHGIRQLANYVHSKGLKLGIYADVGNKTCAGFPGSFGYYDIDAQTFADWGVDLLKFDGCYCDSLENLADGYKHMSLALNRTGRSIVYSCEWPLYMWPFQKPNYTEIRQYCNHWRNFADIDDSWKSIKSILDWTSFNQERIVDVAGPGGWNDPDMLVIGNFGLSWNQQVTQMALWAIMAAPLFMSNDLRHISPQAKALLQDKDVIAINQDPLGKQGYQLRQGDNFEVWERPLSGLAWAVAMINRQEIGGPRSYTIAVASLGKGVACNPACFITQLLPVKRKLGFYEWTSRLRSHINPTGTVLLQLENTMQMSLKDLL
How it was run: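 Human enzyme (2 nM) with 80 uM 4-methylumbelliferyl alpha-D-galactopyranoside in 50 mM citric acid, 0.005% Tween-20, pH 4.5, 20 min at room temperature. Compounds 0.7 nM–77 uM; fluorescence Ex 365/Em 440 after pH 10 stop; AC50 from Hill fits.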

[2] = target: alpha-glucosidase (Oryza sativa, rice) (UniProt Q653V4); experiment: Counterscreen for Glucocerebrosidase Inhibitors: qHTS Assay for Rice alpha-Glucosidase at pH 5.0 (AID 997);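 note: 0% = full activity with enzyme and -100% = basal without enzyme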
How it was run: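 Rice alpha-glucosidase (4 nM final) with 400 uM 4-methylumbelliferyl-alpha-D-glucopyranoside in citrate buffer pH 5.0, 20 min at room temperature, stopped at pH 10; fluorescence 365/440 nm, compounds 0.7 nM–77 uM, AC50 from Hill fits.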

[3] = target: ATP-dependent 6-phosphofructokinase (Trypanosoma brucei brucei) (UniProt O15648); experiment: qHTS Assay to Find Inhibitors of T. brucei phosphofructokinase: hit validation (AID 492961);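 note: luminescence reports ADP formed as PFK phosphorylates fructose-6-phosphate with ATP; series mostly up to about 51 µM; % is set by controls: 0 for no effect and ±100 for the full control effect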
ATP-dependent 6-phosphofructokinase (Trypanosoma brucei brucei), sequence (O15648 whole entry, looked up): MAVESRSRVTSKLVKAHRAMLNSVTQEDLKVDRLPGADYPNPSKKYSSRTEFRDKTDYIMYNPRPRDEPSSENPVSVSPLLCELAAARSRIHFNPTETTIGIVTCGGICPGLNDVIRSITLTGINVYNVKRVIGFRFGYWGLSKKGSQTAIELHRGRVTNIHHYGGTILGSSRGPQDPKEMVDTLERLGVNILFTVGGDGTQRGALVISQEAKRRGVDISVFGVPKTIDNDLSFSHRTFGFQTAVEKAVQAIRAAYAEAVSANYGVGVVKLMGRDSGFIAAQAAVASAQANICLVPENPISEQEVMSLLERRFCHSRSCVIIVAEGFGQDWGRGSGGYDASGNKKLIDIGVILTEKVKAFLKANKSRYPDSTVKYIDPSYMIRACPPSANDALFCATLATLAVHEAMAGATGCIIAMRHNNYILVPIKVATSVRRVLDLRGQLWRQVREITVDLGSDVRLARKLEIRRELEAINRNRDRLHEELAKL
How it was run: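 PFK 1.25 nM, F6P 0.5 mM, ATP 0.1 mM, MgCl2 5 mM, 0.1 M TEA pH 8.0, Tween20 0.01%, BSA 0.1%; 45 min RT. ADP-Glo two-step detection, luminescence. qHTS titration; curve fitting with curve-class categorization.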

[4] = target: Ubiquitin carboxyl-terminal hydrolase 1 (Homo sapiens) (UniProt O94782); experiment: Inhibitors of USP1/UAF1: Pilot qHTS (AID 504865);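 note: rhodamine fluorescence freed from ubiquitin-rhodamine substrate followed over time; top concentration of the series differs between compounds; % is set by controls: 0 for no effect and ±100 for the full control effect; nearly all actives have a fitted effect of over 35% in size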
Ubiquitin carboxyl-terminal hydrolase 1 (Homo sapiens), sequence (O94782 whole entry, looked up): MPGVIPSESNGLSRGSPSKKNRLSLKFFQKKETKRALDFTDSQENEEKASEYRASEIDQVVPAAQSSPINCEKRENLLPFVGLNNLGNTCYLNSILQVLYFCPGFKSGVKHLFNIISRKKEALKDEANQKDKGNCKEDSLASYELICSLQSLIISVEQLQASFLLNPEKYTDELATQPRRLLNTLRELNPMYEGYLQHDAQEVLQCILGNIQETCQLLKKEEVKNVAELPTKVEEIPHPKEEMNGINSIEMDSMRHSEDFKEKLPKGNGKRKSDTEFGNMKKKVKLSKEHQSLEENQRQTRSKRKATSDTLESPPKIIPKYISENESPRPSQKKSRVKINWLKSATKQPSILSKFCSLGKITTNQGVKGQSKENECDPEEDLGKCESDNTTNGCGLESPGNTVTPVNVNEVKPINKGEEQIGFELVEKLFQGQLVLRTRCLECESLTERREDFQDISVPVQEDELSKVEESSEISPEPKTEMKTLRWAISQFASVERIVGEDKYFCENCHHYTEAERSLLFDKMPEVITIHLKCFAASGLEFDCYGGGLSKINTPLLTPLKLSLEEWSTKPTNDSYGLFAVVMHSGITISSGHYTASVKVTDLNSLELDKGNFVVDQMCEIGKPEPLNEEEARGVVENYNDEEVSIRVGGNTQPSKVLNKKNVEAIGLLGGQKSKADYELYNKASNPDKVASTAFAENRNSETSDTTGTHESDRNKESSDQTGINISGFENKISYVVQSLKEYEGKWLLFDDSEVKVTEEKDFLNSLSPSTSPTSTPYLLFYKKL
How it was run: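 Enzyme-free wells gave the negative control, while test wells held 1nM USP1/UAF1 preincubated with compound for 15 min at room temperature. Ub-Rho at 150nM final started the reaction, and fluorescence at 480/540 nm was recorded kinetically.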

[5] = target: DNA dC->dU-editing enzyme APOBEC-3G (Homo sapiens) (UniProt Q9HC16); experiment: qHTS for inhibitors of Vif-A3G interactions: Validation (AID 588379); note: 0% is about no effect
DNA dC->dU-editing enzyme APOBEC-3G (Homo sapiens), sequence (Q9HC16 whole entry, looked up): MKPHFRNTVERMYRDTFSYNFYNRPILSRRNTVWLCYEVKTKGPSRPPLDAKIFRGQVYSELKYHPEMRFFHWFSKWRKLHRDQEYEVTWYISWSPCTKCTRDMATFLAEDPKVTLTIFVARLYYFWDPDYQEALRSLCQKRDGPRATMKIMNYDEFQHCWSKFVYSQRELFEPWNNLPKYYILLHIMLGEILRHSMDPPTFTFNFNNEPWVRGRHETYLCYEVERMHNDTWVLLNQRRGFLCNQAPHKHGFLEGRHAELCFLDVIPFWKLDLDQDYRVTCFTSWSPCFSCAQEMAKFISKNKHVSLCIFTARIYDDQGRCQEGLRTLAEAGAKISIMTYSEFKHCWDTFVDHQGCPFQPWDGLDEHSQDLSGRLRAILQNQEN
How it was run: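 HeLa cells stably expressing Vif and A3G-eYFP, 700 cells/well, incubated overnight at 37 deg C, then exposed to compound overnight at 37 deg C. Inhibition of Vif-mediated degradation read as increased yellow fluorescence (Ex 488/Em 500-530) by laser-scanning cytometry.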

[6] = target: Estrogen receptor (Homo sapiens) (UniProt P03372); experiment: qHTS assay for small molecule agonists of estrogen receptor alpha signaling (AID 588514; calls by dose curve;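 note: 0% = vehicle only and 100% = reference agonist; nearly all actives have a fitted effect of over 70% in size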)
Estrogen receptor (Homo sapiens), sequence (P03372 whole entry, looked up): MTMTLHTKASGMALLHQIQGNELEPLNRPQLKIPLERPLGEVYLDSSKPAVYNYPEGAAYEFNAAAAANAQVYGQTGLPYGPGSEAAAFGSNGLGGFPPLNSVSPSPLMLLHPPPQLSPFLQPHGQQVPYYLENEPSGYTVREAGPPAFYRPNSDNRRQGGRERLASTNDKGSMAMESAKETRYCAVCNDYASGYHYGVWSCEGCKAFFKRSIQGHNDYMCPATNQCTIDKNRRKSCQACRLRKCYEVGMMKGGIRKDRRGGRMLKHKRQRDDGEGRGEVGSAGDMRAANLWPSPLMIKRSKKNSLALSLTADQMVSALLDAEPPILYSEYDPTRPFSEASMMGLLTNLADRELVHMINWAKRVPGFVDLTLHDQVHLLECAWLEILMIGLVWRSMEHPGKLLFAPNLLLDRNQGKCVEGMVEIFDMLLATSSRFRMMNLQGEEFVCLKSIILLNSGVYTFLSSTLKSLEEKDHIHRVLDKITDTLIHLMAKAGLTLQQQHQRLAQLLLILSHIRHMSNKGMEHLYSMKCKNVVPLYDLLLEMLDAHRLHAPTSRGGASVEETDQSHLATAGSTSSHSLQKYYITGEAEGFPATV
How it was run: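 Reporter-gene assay. […] controls beta-lactamase in HEK 293 GripTite cells; after 18 hrs with compound, CCF4 substrate is added for 2 hrs and fluorescence is read.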

[7] = target: Androgen receptor (Homo sapiens) (UniProt P10275); experiment: qHTS assay for small molecule agonists of androgen receptor signaling (AID 588515; active = well fitted curve in the direction sought with a large enough effect in the signal ratio, with a control signal flat; the % refers to the signal ratio; note: % is set by controls: 0 for no effect and ±100 for the full control effect); details: AR-UAS-bla HEK293, beta-lactamase ratio, agonist 16 h; hits give high values
Androgen receptor (Homo sapiens), sequence (P10275 whole entry, looked up): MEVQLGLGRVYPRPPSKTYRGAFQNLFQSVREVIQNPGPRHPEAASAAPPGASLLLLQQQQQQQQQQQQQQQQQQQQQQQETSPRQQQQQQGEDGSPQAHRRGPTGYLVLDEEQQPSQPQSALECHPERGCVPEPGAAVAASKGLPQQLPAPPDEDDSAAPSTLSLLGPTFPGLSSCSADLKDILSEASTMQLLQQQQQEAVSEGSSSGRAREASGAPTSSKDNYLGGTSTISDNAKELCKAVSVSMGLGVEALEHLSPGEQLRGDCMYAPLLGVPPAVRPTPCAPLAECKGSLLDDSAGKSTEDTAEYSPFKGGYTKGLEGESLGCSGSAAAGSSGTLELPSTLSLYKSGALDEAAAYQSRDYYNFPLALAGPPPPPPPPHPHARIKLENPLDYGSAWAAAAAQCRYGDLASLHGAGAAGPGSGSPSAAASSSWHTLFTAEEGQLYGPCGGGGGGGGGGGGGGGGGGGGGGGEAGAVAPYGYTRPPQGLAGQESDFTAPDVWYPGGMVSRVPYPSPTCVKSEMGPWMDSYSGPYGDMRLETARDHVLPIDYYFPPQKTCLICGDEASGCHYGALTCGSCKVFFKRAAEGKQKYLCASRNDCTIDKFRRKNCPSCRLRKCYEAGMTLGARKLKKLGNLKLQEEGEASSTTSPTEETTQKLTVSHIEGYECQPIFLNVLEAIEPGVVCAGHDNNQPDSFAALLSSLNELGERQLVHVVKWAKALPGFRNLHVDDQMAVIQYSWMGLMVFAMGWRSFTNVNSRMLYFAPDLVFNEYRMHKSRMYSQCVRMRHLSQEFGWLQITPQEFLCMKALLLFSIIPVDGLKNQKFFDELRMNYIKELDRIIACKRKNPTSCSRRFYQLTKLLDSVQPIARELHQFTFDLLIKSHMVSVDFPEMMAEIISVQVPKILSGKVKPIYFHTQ
How it was run: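 EC50 and efficacy came from Hill fits of titrations (up to 92 uM) normalized to 30 nM R1881 as 100% and DMSO as 0%. Compound exposure was 16 h at 37 C on AR-UAS-bla HEK293 cells, with a 405/460/530 nm CCF4 fluorescence read.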

[8] = Cell Viability - LYMP2-010 (AID 981);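 note: cells exposed to compound for 24 hours at 37 °C; nearly all actives have a fitted effect of over 55% in size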; note: potency is the fitted concentration of half-maximal effect
How it was run: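 Acute toxicity is scored as a concentration-dependent loss of cellular ATP in human lymphoblastoid cells after 24 hr compound exposure in complete medium. Tetraoctylammonium bromide is the positive control.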

[9] = Cell Viability - LYMP2-012 (AID 982);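 note: cellular ATP by luciferase luminescence where a drop means cytotoxicity; cells exposed to compound for one day before reading; 0% = DMSO only and full loss = 92 µM tetraoctylammonium bromide; nearly all actives have a fitted effect of over 55% in size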
[10] = Cell Viability - LYMP2-014 (AID 983);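 note: series mostly up to about 92 µM; cells exposed to compound for 24 h at 37 °C; plate controls were DMSO only for no effect and 92 µM tetraoctylammonium bromide for full effect; nearly all actives have a fitted effect of over 50% in size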
How it was run: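 Decrease in intracellular ATP after 24 hr treatment at 37 C, measured by luciferase luminescence, indicated cytotoxicity. Concentration-response data were fitted with the standard Hill equation to give AC50.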

[11] = Cell Viability - LYMP2-016 (AID 984);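 note: cells exposed to compound for 24 hours at 37 °C; % is set by controls: 0 for no effect and ±100 for the full control effect; nearly all actives have a fitted effect of over 55% in size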
How it was run: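 Concentration-dependent ATP depletion measured in LYMP2-016 lymphoblastoid cells, 24 h, 37 C; luciferase-based luminescent detection; Hill-equation AC50.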

[12] = Cell Viability - LYMP2-018 (AID 985);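 note: compound exposure lasted 24 hr at 37 °C; plate controls were DMSO only for no effect and tetraoctylammonium bromide at 92 µM for full effect; nearly all actives have a fitted effect of over 50% in size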
How it was run: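 Acute cytotoxicity is scored as a concentration-dependent drop in intracellular ATP after 24 hr exposure of the lymphoblastoid line in complete culture medium, measured by luciferase luminescence. Potency is expressed as AC50 from Hill modelling.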

[13] = Cell Viability - LYMP2-026 (AID 989);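 note: cells exposed to compound for 24 h at 37 °C; % is set by controls: 0 for no effect and ±100 for the full control effect; nearly all actives have a fitted effect of over 50% in size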
How it was run: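 Concentration-dependent loss of intracellular ATP in human lymphoblastoid cells after 24 hr at 37 C, quantified by luciferase luminescence. AC50 derived from standard Hill equation.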

[14] = Cell Viability - LYMP1-002 - Assay at 24 hr (AID 993); note: % is set by controls: 0 for no effect and ±100 for the full control effect
How it was run: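 qHTS, LYMP1-002 lymphoblastoid, 24 h cpd, 37 C, CellTiter-Glo ATP luminescence; AC50 via Hill eq.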

[15] = qHTS Assay for Identification of Small Molecule Inducers of Hypoxia Response (AID 2120; active = well fitted curve in the direction sought with a large enough effect in the signal ratio, with a control signal flat, not every such curve was filed as active; the % refers to the signal ratio; note: 0% is about no effect)
How it was run: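 Induction of beta-lactamase reporter activity was measured in CellSensor HRE-bla ME-180 cells after 17 h compound treatment at 37 degrees C, using CCF4 substrate and the 460nm/530nm emission ratio to derive AC50 values.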

[16] = target: Estrogen receptor (Homo sapiens) (UniProt P03372); experiment: qHTS assay for small molecule antagonists of estrogen receptor alpha signaling (AID 588513; active = well fitted curve in the direction sought with a large enough effect in the signal ratio, with a control signal flat, not every such curve was filed as active; the % refers to the signal ratio; note: % is set by controls: 0 for no effect and ±100 for the full control effect)
How it was run: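 Antagonist-mode qHTS in ER-alpha-UAS-bla HEK 293 cells: compound titration, 0.5nM estradiol for 18 h, CCF4 fluorescence, Hill-derived IC50.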

[17] = Cell Viability - LYMP2-020 (AID 986);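 note: series mostly up to about 92 µM; cells exposed to compound for 24 h at 37 °C; plate controls were DMSO only for no effect and tetraoctylammonium bromide at 92 µM for full effect; nearly all actives have a fitted effect of over 55% in size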
How it was run: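 Acute cytotoxicity in a human lymphoblastoid line is scored as a concentration-dependent fall in cellular ATP after 24 hr at 37 C in complete medium. The positive control is tetraoctylammonium bromide, and potency is given as Hill-fit AC50.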

[18] = Cell Viability - LYMP2-022 (AID 987)
How it was run: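 Acute toxicity in a human lymphoblastoid line is scored as decreased intracellular ATP after 24 hr compound treatment at 37 C. ATP is measured by CellTiter-Glo luminescence; curves are fitted with the Hill equation to give AC50.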

[19] = Cell Viability - LYMP2-024 (AID 988);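 note: cells exposed to compound for 24 hr at 37 °C; plate controls were DMSO only for no effect and 92 µM tetraoctylammonium bromide for full effect; nearly all actives have a fitted effect of over 60% in size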
How it was run: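 Acute toxicity is measured as concentration-dependent loss of intracellular ATP in a human lymphoblastoid line treated 24 hours at 37 C. Luciferase luminescence quantifies ATP; AC50 values come from standard Hill-equation modelling.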

[20] = Cell Viability - LYMP1-002 - Assay at 40 hr (AID 994);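 note: 0% = DMSO only and full inhibition = 92 µM tetraoctylammonium bromide; nearly all actives have a fitted effect of over 60% in size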
How it was run: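 Viability in the human lymphoblastoid line was measured as intracellular ATP via CellTiter-Glo after 40 hr compound exposure. Tetraoctylammonium bromide served as positive control.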

CC(=O)O[C@H]1C(=O)[C@@]2(C)[C@H]([C@H](OC(=O)c3ccccc3)[C@]3(O)C[C@H](OC(=O)[C@H](O)[C@@H](NC(=O)c4ccccc4)c4ccccc4)C(C)=C1C3(C)C)[C@]1(OC(C)=O)CO[C@@H]1C[C@@H]2O
inactive: outcome [1] | outcome [2] | outcome [3] | outcome [4] | outcome [5] | outcome [6] | activation [7] -6.87%

Nc1nc2c(ncn2[C@@H]2O[C@H](CO)[C@@H](O)[C@H]2O)c(=O)[nH]1
inactive: outcome [4] | outcome [5]

Nc1ccccc1N
active: Potency [8] 15.8 µM
inactive: outcome [9] | outcome [10] | outcome [11] | outcome [12] | outcome [13] | outcome [14] | outcome [15] | outcome [16]

CC(=O)c1cc2c(cc1O)OC(C)(C)C=C2
inactive: outcome [4]

COc1ccc(C[C@H](N)C(=O)N[C@@H]2[C@H](O)[C@H](n3cnc4c(N(C)C)ncnc43)O[C@@H]2CO)cc1
inactive: outcome [4]

CC(C)C(N)C(=O)OCCOCn1cnc2c(=O)[nH]c(N)nc21 (configuration not stated)
inactive: outcome [4]

CC[C@]1(O)CC2CN(CCc3c([nH]c4ccccc34)[C@@](C(=O)OC)(c3cc4c(cc3OC)N(C)[C@H]3[C@@](O)(C(=O)OC)[C@H](OC(C)=O)[C@]5(CC)C=CCN6CC[C@]43[C@@H]65)C2)C1 (some centres not stated)
inactive: outcome [3]

COc1ccc2c(OC)c3ccoc3nc2c1OC
inactive: outcome [4] | outcome [5]

CC(=O)O[C@@H]1CC(C)=C2[C@H]1[C@H](C)CC[C@H]2/C=C(\C)C(=O)O
inactive: Potency [8] | outcome [9] | outcome [10] | outcome [11] | outcome [12] | outcome [17] | outcome [18] | outcome [19] | outcome [13] | outcome [14] | outcome [20] | outcome [15] | outcome [16] | outcome [6] | activation [7] -3.27%

Cc1ccc(N)cc1O
inactive: Potency [8] | outcome [9] | outcome [10] | outcome [11] | outcome [12] | outcome [17] | outcome [18] | outcome [19] | outcome [13] | outcome [14] | outcome [20] | outcome [15] | outcome [6]
